40 compounds from PubChem BioAssay (NCI) can be followed below.

Each structure is given as a SMILES string. About 79,000 compounds went through this panel and 15% of them were active in at least one assay; those are over-represented in the sample as a whole. Values without a mark were called inactive. The source made the active and inactive calls. Cut-off read from the data, not from the text of the source: active = growth inhibition above about 70%; inactive = the rest.

The assay is described as follows: NCI Yeast Anticancer Drug Screen. Data for the sgs1 mgt1 strain (AID 161).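 Note: 0% = growth of cultures given vehicle only.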 The conditions noted are these: S. cerevisiae sgs1 mgt1 strain, at 50.0 µM, active compounds read high. A digest of the protocol: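 Mutant yeast exposed to compound; growth scored against vehicle-only wells.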
For the compound `CC1CCC2(OC1)OC1CC3C4CCC5CC(O)CCC5(C)C4CC(=O)OC3(C)C1C2C` (stereo not given), the growth inhibition was -14.8%.

As to `O=c1[nH]nc(SCc2ccccc2)c2nncn12`, the growth inhibition is 6.35%.

With `COC(=O)Nc1cccc(-c2nc3ccc(NC(=O)OC)cc3c(=O)n2-c2ccccc2)c1`, the growth inhibition is -22.6%.

`Cn1c(Nc2ccccc2)c([N+](=O)[O-])c(=O)n(C)c1=O`: the growth inhibition is -5%.

With `COc1ccc2ccc3[nH]c4c(C)cnc(NCCCN(C)C)c4c3c2c1`, the growth inhibition was 55.9%.

In the case of `O=C(CCc1nnc2s/c(=C\c3ccc(Cl)cc3Cl)c(=O)n12)Nc1cc(Cl)c(Cl)cc1Cl`, the growth inhibition was -7.4%.

`N#Cc1c2c(c(N3CCCCC3)n3c1nc1ccccc13)CCC2`: the growth inhibition was 26.8%.

With `C/C=C(/C)C(=O)O[C@H]1C[C@@H]2[C@@H](O)c3occ(C)c3C[C@]2(C)[C@@H](C)C1`, the growth inhibition was 91.6% (active).

For the compound `O=c1oc2ccccc2cc1S(=O)(=O)c1ccc(Cl)cc1`, the growth inhibition was 3.7%.

`N#CCN1CCOCCOCCN(CC#N)CCOCCOCC1`: the growth inhibition is 5.75%.

`O=C(NCc1ccccn1)c1ccccc1`: the growth inhibition is -4.45%.

On to `Cc1cc(=O)[nH]c(NN2C(Cl)C(=O)C2c2ccc([N+](=O)[O-])cc2)n1` (stereo not given), for which the growth inhibition was 12.7%.

With `COC(=O)Nc1nc2c(OC)c(OC)c(OC)cc2[nH]1`, the growth inhibition is -3.95%.

Consider `CC(C)OP(=O)(OC(C)C)c1ccc2c(c1)OCCOCCOCCOCCO2`, for which the growth inhibition is 9.2%.

Regarding `CC(C)OP(=O)(OC(C)C)/C(N)=N/Nc1ccc([N+](=O)[O-])cc1`, the growth inhibition is -5.6%.

Regarding `COc1ccc(C(=O)NNC(=O)c2ccc3ccccc3c2)cc1`, the growth inhibition is 9.8%.

For the compound `C[N+]1(CC[N+]2(C)CCCC2c2cccnc2)CCCC1c1cccnc1` (stereo not given), the growth inhibition was -16.9%.

`CCCCC(O)CNc1ccccc1` (stereo not given): the growth inhibition was 5.7%.

As to `CC(C)=CC(=O)OC1C2C(C)C(=O)OC2C(O)C(C)C2C=CC(=O)C21C` (stereo not given), the growth inhibition is 9.6%.

`CC(=O)N1C(=O)NC(=O)C1(C)c1cccs1` (stereo not given): the growth inhibition is 2.9%.

For `CCCCCCC(C)OC(C)=O` (stereo not given), the growth inhibition was -2.55%.

For the compound `O=C(c1ccc(Cl)cc1Cl)N(/N=C/C=C/c1ccccc1)c1nnc(-c2ccccc2)c(-c2ccccc2)n1`, the growth inhibition is -21.3%.

As for `CC(C)(Cc1ccc(Cl)cc1)NC(N)=O`, the growth inhibition is -21.4%.

As for `CC(C)c1cccc(C(C)C)c1NC(=O)OC1CCCCC1`, the growth inhibition was 8.2%.

Turning to `O=C1c2ccccc2-c2cc(F)ccc21`, the growth inhibition is -7.4%.

Turning to `O=C(/C=C/c1ccc2c(c1)OCO2)C1CC1`, the growth inhibition was 28.2%.

Turning to `COC(=O)N/N=C/c1ccc(C)cc1`, the growth inhibition was -10%.

Regarding `C(=N\c1oc(-c2ccccc2)c(-c2ccccc2)c1-c1ccccc1)/c1ccccc1`, the growth inhibition is -4.85%.

As for `Brc1ccncc1`, the growth inhibition was -1.55%.

Regarding `COc1ccc(NC(=O)COc2cc(Cl)c(Cl)cc2Cl)cc1`, the growth inhibition is 2.05%.

For `O=CC(CO)CC(C=O)n1cnc2c(=O)[nH]cnc21` (stereo not given), the growth inhibition is -15.2%.

For `CCOC(=O)NCC(=O)NCC(=O)NCC(N)=O`, the growth inhibition is -12.9%.

For the compound `N=c1ccn(CC(O)COc2ccccc2)cc1` (stereo not given), the growth inhibition is -5.95%.

For the compound `CC1(C)[C@@H]2C[C@H]1C(Cc1cccc(C[C@H]3c4cc(-c5ccccn5)ncc4[C@H]4C[C@@H]3C4(C)C)c1)c1cc(-c3ccccn3)ncc12` (stereo not given in full), the growth inhibition is 4.95%.

For `CC(C)NCC(O)COc1c2ccccc2nc2ccccc12` (stereo not given), the growth inhibition was -24.2%.

As for `CC1(C)OS(=O)(=O)C=C1Br`, the growth inhibition was -4.15%.

Consider `CCCCOc1ccc(Nc2c(C(=O)O)cnc3cc4c(cc23)OCO4)cc1`, for which the growth inhibition was -13.7%.

On to `COc1cc(CN(c2ccccc2C(=O)O)S(=O)(=O)c2ccc(C)cc2)ccc1[N+](=O)[O-]`, for which the growth inhibition is 38.2%.

Regarding `O=C(CCl)Nc1ccc(SSc2ccc(NC(=O)CCl)cc2)cc1`, the growth inhibition was 47.1%.

As to `CCCCCCCCCC(=O)N/N=C/c1ccco1`, the growth inhibition is 63%.
